Data published in PubChem BioAssay AID602140 (NMMLSC, 2011).
This is one part of the list. Values without a mark were called inactive. No rule for the calls is given here.

system: Botulinum neurotoxin type F light chain protease (Clostridium botulinum); experiment: BoNT/F light chain protease inhibitors, confirmation, biochemical, flow cytometry, cherry pick 1 (AID 602140); conditions: multiplex microsphere protease cleavage assay, at 10 µM, active compounds read high

Structure (SMILES)	inhibition
COCc1cc(=O)[nH]c(SC)n1	-4.2%
Nc1ccccc1Sc1cc(Cl)nnc1Cl	-1.4%
CCOc1nnc(C)c2c(C)n(-c3cccc(Cl)c3)nc12	18.1%
COc1ccc(C(=O)Nc2nc(-c3ccc(OC)cc3)c(-c3ccc([N+](=O)[O-])cc3)s2)cc1	4%
COc1cc2cc(CN(CCN3CCCC3)C(=O)Nc3ccccc3Cl)c(=O)[nH]c2cc1OC	0.8%
O=C(Nc1nnc(CCc2ccccc2)s1)C1CCCO1 (stereo unspecified)	-7%
Cc1ccc(-c2nc(-c3cccnc3)sc2CC(=O)Nc2ccc(C)c(Cl)c2)cc1	-18.6%
CN(C(=O)c1ccccn1)c1nnc(-c2ccccn2)s1	-3.7%
Cc1cccc2cc3c(N)c(C(=O)N4CCCc5ccccc54)sc3nc12	0.3%
CCN1CCN(C(C(=O)NC2CCCC2)c2cc3c(cc2[N+](=O)[O-])OCO3)CC1 (stereo unspecified)	-4.2%
CCOc1ccc(NC(=O)CC(Cc2ccc(Cl)cc2)C(=O)O)cc1 (stereo unspecified)	-1.5%
COc1ccc(N(CC(=O)NCCSCc2cccc(Cl)c2)S(C)(=O)=O)cc1	-2.3%
COc1ccccc1C1CCN(C(=S)Nc2ccc(Br)cc2)CC1	4.3%
COC(=O)CN(c1nc(C)c(Cl)c(OC)n1)S(=O)(=O)c1ccc(C)cc1	-0.3%
COc1ccc(Br)cc1CNCCc1cccc(Cl)c1	-10%
CC1CCN(C(=O)c2ccc(S(=O)(=O)Cc3cc(F)ccc3F)c([N+](=O)[O-])c2)CC1	1.2%
CCOCCn1c(-c2ccccc2)nc2ccccc21	-2.2%
COc1ccccc1-n1c(-c2cc(-c3ccco3)[nH]n2)n[nH]c1=S	4%
CC1CCc2c(sc3nc4n(c(=O)c23)CCS4)C1 (stereo unspecified)	-5.8%
Cc1ccc2[nH]cc(CCNC(=O)C3CCCCC3)c2c1	0.6%
CC(=O)Nc1ccc(Oc2ccc3c(c2)C(=O)NC3=O)cc1	-3.5%
